Shown are actives, neighbours in structure and some others; about 10% of the full set was active somewhere.
G9a block: qHTS Assay for Inhibitors of Histone Lysine Methyltransferase G9a | Potency, µM (titrated, usually from 102 µM), usual class: inhibitors | AID 504332, 2011 | G9a H3K9 monomethylation, AlphaScreen, 2 h | actives 8.8% (n = 350,000); further: nearly all actives have a fitted effect of over 75% in size
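G9a (20 nM) was preincubated 15 min with compound, then reacted 2 h at room temperature with 500 nM biotin-H3K9 peptide and 20 µM SAM. Monomethyl-H3K9 detected by AlphaScreen using anti-H3K9me1 antibody.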
JMJD2A Tudor inh: qHTS Assay for Inhibitors of JMJD2A-Tudor Domain | actives 4.4% (n = 390,000) | AlphaScreen JMJD2A-Tudor / H3K4me3 peptide binding | Potency, µM (doses to about 114 µM), most hits filed as inhibitors; further: nearly all actives have a fitted effect of over 50% in size
BAZ2B inh: qHTS Assay for Inhibitors of BAZ2B. Potency, µM (doses to about 114 µM), actives largely listed as inhibitors. AlphaScreen BAZ2B-H3K14Ac peptide displacement. actives 4.4% (n = 360,000); further: nearly all actives have a fitted effect of over 60% in size
Target sequence (Q9UIF8 whole entry, looked up): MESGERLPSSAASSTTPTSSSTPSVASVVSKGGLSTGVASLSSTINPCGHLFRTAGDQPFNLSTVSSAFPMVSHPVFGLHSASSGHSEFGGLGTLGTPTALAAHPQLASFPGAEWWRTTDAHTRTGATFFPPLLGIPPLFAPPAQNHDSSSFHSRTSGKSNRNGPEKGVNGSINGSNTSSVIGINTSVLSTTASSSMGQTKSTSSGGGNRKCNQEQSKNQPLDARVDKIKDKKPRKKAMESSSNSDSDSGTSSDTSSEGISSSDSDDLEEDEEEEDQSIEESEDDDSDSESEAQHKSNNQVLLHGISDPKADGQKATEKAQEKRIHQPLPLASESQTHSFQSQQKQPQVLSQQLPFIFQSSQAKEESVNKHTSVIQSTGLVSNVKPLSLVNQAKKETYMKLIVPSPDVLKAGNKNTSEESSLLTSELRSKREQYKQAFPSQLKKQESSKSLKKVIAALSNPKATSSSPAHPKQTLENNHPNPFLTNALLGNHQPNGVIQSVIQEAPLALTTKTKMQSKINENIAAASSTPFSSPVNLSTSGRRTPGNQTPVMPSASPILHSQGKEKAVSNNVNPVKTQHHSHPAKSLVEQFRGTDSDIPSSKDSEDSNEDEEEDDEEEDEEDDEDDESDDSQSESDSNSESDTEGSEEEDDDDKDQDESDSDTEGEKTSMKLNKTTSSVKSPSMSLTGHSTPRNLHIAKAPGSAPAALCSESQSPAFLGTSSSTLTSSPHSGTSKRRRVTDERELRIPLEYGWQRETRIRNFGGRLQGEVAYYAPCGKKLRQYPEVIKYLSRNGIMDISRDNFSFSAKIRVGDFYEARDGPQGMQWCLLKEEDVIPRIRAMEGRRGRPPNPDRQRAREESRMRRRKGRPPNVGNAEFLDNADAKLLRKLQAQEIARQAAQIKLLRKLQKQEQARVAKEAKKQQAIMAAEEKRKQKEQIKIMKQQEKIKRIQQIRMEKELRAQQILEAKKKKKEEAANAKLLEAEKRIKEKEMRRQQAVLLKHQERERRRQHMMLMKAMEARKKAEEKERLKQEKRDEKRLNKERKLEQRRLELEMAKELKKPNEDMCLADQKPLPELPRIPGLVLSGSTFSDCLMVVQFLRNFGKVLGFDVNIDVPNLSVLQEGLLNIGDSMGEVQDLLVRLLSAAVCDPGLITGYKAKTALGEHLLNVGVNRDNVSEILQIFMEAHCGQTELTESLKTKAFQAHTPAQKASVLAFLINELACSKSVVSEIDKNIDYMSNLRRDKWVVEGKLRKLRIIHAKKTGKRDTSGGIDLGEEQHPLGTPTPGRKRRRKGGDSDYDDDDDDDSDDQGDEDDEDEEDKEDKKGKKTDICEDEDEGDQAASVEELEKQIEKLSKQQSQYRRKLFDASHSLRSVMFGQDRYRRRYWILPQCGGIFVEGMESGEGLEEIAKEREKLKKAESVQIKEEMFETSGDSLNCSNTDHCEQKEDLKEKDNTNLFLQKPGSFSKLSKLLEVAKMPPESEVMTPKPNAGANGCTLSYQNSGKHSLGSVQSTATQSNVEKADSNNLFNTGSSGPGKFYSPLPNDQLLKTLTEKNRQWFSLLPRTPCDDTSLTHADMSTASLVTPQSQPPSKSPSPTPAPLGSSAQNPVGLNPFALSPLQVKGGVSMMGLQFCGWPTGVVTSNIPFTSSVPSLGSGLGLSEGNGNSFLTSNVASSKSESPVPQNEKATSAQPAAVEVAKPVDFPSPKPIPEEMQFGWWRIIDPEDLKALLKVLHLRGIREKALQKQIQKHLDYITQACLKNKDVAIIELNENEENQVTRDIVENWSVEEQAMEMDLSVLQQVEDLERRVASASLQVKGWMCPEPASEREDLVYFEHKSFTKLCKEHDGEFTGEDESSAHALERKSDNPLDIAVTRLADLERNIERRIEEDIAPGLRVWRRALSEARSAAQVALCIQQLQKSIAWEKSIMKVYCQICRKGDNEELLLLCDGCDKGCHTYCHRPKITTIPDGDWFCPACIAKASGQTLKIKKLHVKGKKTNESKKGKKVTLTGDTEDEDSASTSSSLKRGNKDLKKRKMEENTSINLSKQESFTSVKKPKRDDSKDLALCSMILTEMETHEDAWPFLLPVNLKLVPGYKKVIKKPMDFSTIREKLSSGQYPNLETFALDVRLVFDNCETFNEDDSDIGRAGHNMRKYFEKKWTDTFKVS
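AlphaScreen displacement of biotin-H3(5-23)K14Ac peptide (50 nM final) from BAZ2B (50 nM final) in PBS pH 7.4, 0.01% Tween-20; complex preformed 30 min RT, then compounds (top 110 uM) 30 min RT, beads 20 min dark.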
HP1b chromo inh: HTS for Inhibitors of HP1-beta Chromodomain Interactions with Methylated Histone Tails; Potency, µM (top dose mostly 114 µM), actives largely listed as inhibitors; AlphaScreen HP1-beta / biotin-H3K9me3 peptide binding; AID 540317, 2011; actives 0.56% (n = 390,000); Chromobox protein homolog 1 (Homo sapiens), P83916; further: nearly all actives have a fitted effect of over 70% in size
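Compound inhibition of the preformed complex between 50 nM HP1-beta and 50 nM biotinylated H3K9me3 peptide was read by AlphaScreen. Buffer was PBS pH 7.4 with 0.01% Tween-20. Incubations ran 30 min at room temperature, with 10 ug/mL donor/acceptor beads.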
GLS inhibitor: qHTS for Inhibitors of Glutaminase (GLS); Glutaminase kidney isoform, mitochondrial (Homo sapiens), O94925; GLS enzymatic activity, qHTS titration; Potency, µM (series often up to 45.5 µM), actives largely listed as inhibitors; actives 0.21% (n = 410,000)
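Read-out is an Amplex red fluorescence increase coupled through glutamate oxidase and HRP, measured before and after 30 min room-temperature incubation. hKGA is in 45 mM KH2PO4 (pH 8.2) with 0.02% Tween-20; glutamine added as 1mM solution.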
A number is an active result; . = inactive; ? = inconclusive; / = no result given; [ ] = dose if it differs, or a comment. The call rests on the fitted dose curve; in most records, active means well fitted curve in the direction sought with a large enough effect; inconclusive means small, poorly fitted or top-dose-only effect, or another doubt; inactive means no such curve, though single readings can be large; an effect the other way counts as inactive or inconclusive.

SMILES	G9a block	JMJD2A Tudor inh	BAZ2B inh	HP1b chromo inh	GLS inhibitor
COc1ccc(Nc2nnc(SCC(=O)NC3CC3)s2)cc1	.[12.7 µM]	.	.	.	.
COc1ccc(/C=N/NC(=O)C(=O)N2CCCC2)cc1OC	?	.	.	.	.
O=S(=O)(Nc1ccc(O)c(Sc2nc3ccccc3s2)c1)c1cc(Cl)ccc1Cl	11µM	?	?	.	.
N=C1/C(=C\c2ccc(SCc3ccccc3)o2)C(=O)N=C2SC=NN12	50.1µM	.	.	.	.
COc1ccc(S(=O)(=O)N2CCOCC2)cc1NC(=O)CCNC(=O)c1ccc(Br)cc1	16µM	.	.	.	.
COC(=O)[C@H]1[C@H](CCc2ccccc2)NC(=O)N(Cc2ccccc2)[C@@H]1C	/	.	/	.	.
COc1cccc(CNC(=O)CN2c3cccc4cccc(c34)S2(=O)=O)c1	?	?	50.1µM	.	.
CCOc1cc(-c2nn3cnnc3s2)cc(OCC)c1OCC	.	18µM	.	.	?
CSc1ccccc1NC(=S)N/N=C/c1cccn1Cc1ccc(F)cc1	31.6µM	35.5µM	28.2µM	.	?
CCOc1cc(/C=C2/C(=O)ON=C2C)cc(Br)c1O	45µM	.	16µM	.	.
COc1ccc(CCN2C(=O)NC(NC(C)=O)(C(F)(F)F)C2=O)cc1OC (configuration not stated)	.	.	.	.	.
CC(C)c1ccc(O)c(N)c1	1.4µM	.	?	.	.
O=c1cc(CN2CCN(Cc3ccccc3)CC2)c2cc3c(cc2o1)CCC3	?	.	.	.	.
CCN(C(=O)C1CCCO1)c1ccccc1 (configuration not stated)	.	.	.	.	.
Cn1c(N)c(N=O)c(=O)n(C)c1=O	50µM	.	.	.	.
C#CCN(C[C@H]1[C@H](OC(=O)Nc2c(C)noc2C)[C@H](OC(=O)Nc2c(C)noc2C)C[C@@H](C(=O)OC)[C@H]1C(=O)OC)S(=O)(=O)c1ccc(C)cc1	/	/	/	/	.
CCOc1cc(C(N)=O)cc(OCC)c1OCC	.[12.7 µM]	.	.	.	.
COc1cccc(CNc2ccc(C(=O)O)cc2)c1OCc1ccccc1	/	.	.	.	.
CCc1ccc2[nH]c(=O)c(C(c3nnnn3CCOC)N3CCN(c4ccccc4)CC3)cc2c1 (configuration not stated)	28µM	?	.	.	.
COc1cc(OC)cc(C(=O)NCC(=O)N2CC=C(c3ccccc3)CC2)c1	50µM	.	.	.	.
COc1ccc(NC2=CC(=O)CC(c3ccc(C)cc3)C2)c(OC)c1 (configuration not stated)	/	79µM	/	.	.
COc1ccc(-c2cc3ccc(O)c(CN4CCCC(C)C4)c3oc2=O)cc1 (configuration not stated)	.	.	.	.	.
COc1ccc(C(=O)Oc2cc(C)[nH]c(=O)c2[N+](=O)[O-])cc1	.	.	.	.	.
COc1nccnc1NS(=O)(=O)c1ccc(N/C=C2\CCCCC2=O)cc1	50µM	.	?	.	.
Cc1cc(NC(=O)CSCC(=O)Nc2cc(Cl)ccc2N2CCN(C)CC2)no1	.[12.7 µM]	.	.	.	.
SMILES	G9a block	JMJD2A Tudor inh	BAZ2B inh	HP1b chromo inh	GLS inhibitor
O=S(=O)(c1ccc(Cl)cc1)c1cnc2ccccc2n1	.	.	.	.	.
CN(C)S(=O)(=O)c1cccc(NC(=O)c2cc(-c3cccs3)nn2-c2cccc(Cl)c2)c1	.	.	.	.	.
FC(F)(F)c1ccccc1NC(=S)N/N=C1\CC2CC=CC12 (configuration not stated)	18µM	.	71µM	?	.
COc1ccc(-c2nc(-c3ccccc3)nc(Cl)c2C#N)cc1	?	?	.	.	.
O=C(NCc1cccs1)C1(S(=O)(=O)c2ccccc2)CC=CC1	/	.	.	.	.
CCOc1ccc(-n2cnc3scc(-c4ccc(OC)c(OC)c4)c3c2=O)cc1	.	.	.	.	.
COc1ccc(S(=O)(=O)N2CCC(C(=O)NC3CCCC3)CC2)cc1OC	?	.	.	.	.
CCOC(=O)N1CCN(S(=O)(=O)c2ccc3c(c2)CC(C)N3C(=O)C2CC2)CC1 (configuration not stated)	.	.	.	.	.
Cc1csc(N/N=C/c2ccc([N+](=O)[O-])cc2)n1	.	.	.	.	.
CC(=O)N1CCc2c(sc(NC(=O)C3CCCN3S(=O)(=O)c3cccs3)c2C(N)=O)C1 (configuration not stated)	?	.	.	.	.
CC1CCCC(NC(=O)COC(=O)c2cccnc2Cl)C1C (configuration not stated)	.[12.7 µM]	.	.	.	.
N#Cc1c(NC(=O)CSc2ncccn2)oc(-c2ccccc2)c1-c1ccccc1	/	.	/	.	.
COCCCNc1nc2nonc2nc1N1CCN2CCCC2C1 (configuration not stated)	/	.	.	.	.
COc1ccc(OCCn2ccnc2)cc1	.[0.501 µM]	.	.	.	.
CC1CCCN(S(=O)(=O)c2ccc(C(=O)Nc3nnc(C4=COCCO4)o3)cc2)C1 (configuration not stated)	/	/	79µM	/	/
C/C(=N\NC(=O)c1ccc(O)cc1)c1ccc2c(c1)Nc1ccccc1S2	15.8µM	79.4µM	50.1µM	.	?
Cc1noc(NS(=O)(=O)c2ccc(N)cc2)c1C	.	.	.	.	.
COc1ccc(NC(C)=O)cc1NC(=O)CSc1nnc(C2CCCCC2)n1N	/	.	.	.	.
Cn1ncc(Cl)c1C(=O)N1CCN(C(=O)c2ccco2)CC1	.	.	.	.	.
O=C(/C=C/c1ccc(-c2ccccc2[N+](=O)[O-])o1)c1ccc(Br)cc1	25µM	?	28µM	.	.
CCCn1c(-c2ccncc2)n[nH]c1=S	?	7.94µM	.	.	.
Cc1cccc(NC(=O)Cc2nc(-c3c[nH]c(C(=O)N4CCCC4)c3)cs2)c1	56µM	?	?	.	.
O=P(c1ccccc1)(c1ccccc1)c1cc(S(=O)(=O)O)ccc1O	35µM	40µM	50µM	35µM	.
COc1ccc(OC)c(CNS(=O)(=O)c2ccc3[nH]c4c(c3c2)CCCCC4)c1	12.6µM	35.5µM	?	?	.
CCCC(=O)NC(c1ccccc1OC)c1ccc2cccnc2c1O (configuration not stated)	.	56µM	25µM	.	.
